# Measurements published in PubChem BioAssay.
# Calls of active or inactive are those of the source. Unless noted, how the calls were made is not given here.
# Tests used:
# [1] = compounds binding Alexa647 anti-His antibody – biochemical, small-molecule microarray, 635 nm fluorescence, artefact control for SMM control protein annotation, primary screen (AID 1128); conditions: higher = more signal;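 further: score merges feature fluorescence with signal-to-noise for each printed compound spot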
# [2] = test system: Human papillomavirus type 1a E7 protein (residues 1-88); assay: HPV1a E7 small-molecule binders, primary screen, biochemical, small-molecule microarray, residues 1-88, 635 nm (AID 1129); conditions: small-molecule microarray binding, fluorescence 635 nm; higher = more signal
# [3] = molecular target: Focal adhesion kinase 1 (Homo sapiens) (UniProt Q05397); assay: PTK2 protein binding on printed compound slides – biochemical, small-molecule microarray, 635/667 nm fluorescence, BSA, DTT, primary screen (AID 1130); conditions: 635 nm fluorescence, higher = more signal;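 further: composite of spot emission at 667 nm and signal to noise over triplicate slides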
# Sequence of Focal adhesion kinase 1 (Homo sapiens) (Q05397 whole entry, looked up): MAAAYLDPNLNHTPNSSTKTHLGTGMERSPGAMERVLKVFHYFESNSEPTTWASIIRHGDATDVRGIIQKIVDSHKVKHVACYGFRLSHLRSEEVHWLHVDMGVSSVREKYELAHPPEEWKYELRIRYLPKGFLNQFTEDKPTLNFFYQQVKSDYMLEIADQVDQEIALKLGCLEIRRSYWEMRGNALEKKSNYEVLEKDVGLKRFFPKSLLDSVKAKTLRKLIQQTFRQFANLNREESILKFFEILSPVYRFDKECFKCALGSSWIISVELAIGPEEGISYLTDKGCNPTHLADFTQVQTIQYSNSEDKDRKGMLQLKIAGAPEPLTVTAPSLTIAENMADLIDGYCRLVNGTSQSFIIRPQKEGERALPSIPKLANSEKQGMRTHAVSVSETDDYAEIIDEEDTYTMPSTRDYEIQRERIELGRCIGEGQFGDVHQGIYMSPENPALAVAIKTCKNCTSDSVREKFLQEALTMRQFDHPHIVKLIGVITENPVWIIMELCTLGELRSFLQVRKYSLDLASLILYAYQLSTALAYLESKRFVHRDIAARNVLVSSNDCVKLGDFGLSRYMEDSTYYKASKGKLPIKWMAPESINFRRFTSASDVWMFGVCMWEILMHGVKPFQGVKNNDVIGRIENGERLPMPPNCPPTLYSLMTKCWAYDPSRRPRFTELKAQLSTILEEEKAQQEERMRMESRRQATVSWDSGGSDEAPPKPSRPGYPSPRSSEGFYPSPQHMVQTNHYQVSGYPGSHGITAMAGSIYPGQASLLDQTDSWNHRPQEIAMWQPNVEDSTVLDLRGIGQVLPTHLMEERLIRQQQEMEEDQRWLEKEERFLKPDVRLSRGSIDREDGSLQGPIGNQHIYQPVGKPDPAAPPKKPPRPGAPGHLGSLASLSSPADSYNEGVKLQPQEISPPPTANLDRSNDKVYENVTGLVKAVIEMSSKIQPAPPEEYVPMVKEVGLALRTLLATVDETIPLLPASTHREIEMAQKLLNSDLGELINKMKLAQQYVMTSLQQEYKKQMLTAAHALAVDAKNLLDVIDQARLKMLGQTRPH
# [4] = test system: Fibrinogen (Alexa647-labelled); assay: Alexa647-fibrinogen binding to printed small molecules – biochemical, small-molecule microarray, 635/667 nm fluorescence, artefact control for SMM control-protein annotation, profiling panel (AID 1131); conditions: fibrinogen-A647 binding fluorescence, higher = more signal;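 further: z-score merges 667 nm fluorescence with per-spot signal-to-noise over triplicate slides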
# [5] = molecular target: Follistatin (Homo sapiens) (UniProt P19883); assay: FST protein binding to printed compounds – biochemical, small-molecule microarray, 635/667 nm fluorescence, primary screen (AID 1132); conditions: 635 nm fluorescence, higher = more signal
# Sequence of Follistatin (Homo sapiens) (P19883 whole entry, looked up): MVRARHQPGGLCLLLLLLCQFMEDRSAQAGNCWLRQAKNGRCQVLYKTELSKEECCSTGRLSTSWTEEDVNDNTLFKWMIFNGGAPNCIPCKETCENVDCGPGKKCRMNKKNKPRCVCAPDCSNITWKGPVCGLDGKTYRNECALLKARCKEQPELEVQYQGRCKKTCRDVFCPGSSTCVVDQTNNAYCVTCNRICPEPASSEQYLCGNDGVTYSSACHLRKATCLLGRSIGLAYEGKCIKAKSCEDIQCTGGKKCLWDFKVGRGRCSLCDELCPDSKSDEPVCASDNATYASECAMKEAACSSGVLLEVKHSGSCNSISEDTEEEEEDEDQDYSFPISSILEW
# [6] = molecular target: Fibroblast growth factor 2 (Homo sapiens) (UniProt P09038); assay: basic fibroblast growth factor binding to printed compounds – biochemical, small-molecule microarray, 635/667 nm fluorescence, primary screen (AID 1133); conditions: FGF2, fluorescence 635/667, higher = more signal
# Sequence of Fibroblast growth factor 2 (Homo sapiens) (P09038 whole entry, looked up): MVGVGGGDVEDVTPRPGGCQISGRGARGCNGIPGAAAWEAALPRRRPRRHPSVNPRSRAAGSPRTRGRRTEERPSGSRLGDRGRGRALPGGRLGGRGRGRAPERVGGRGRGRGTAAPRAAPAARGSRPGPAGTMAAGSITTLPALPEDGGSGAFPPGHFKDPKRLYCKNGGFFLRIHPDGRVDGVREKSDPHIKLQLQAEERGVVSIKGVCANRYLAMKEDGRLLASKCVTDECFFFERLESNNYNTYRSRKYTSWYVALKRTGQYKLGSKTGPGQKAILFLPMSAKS
# [7] = JC-1 mitochondrial potential readout, lung cancer cells – cell-based, A549, JC-1 fluorescence, basal, 24 h, 100 nL, profiling panel (AID 1138); conditions: higher = more signal;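 further: A549 lung adenocarcinoma cells under basal conditions with no added stimulus; test concentration not given here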
# [8] = test system: Lefty1; assay: Lefty1 protein binding to printed compounds – biochemical, small-molecule microarray, 635/667 nm fluorescence, primary screen (AID 1139); conditions: fluorescence 635/667, higher = more signal
# [9] = test system: wheat germ agglutinin (Triticum aestivum), Alexa647-labelled; assay: Alexa647-WGA lectin binding to printed small molecules – biochemical, small-molecule microarray, 635/667 nm fluorescence, artefact control for SMM control-protein annotation, profiling panel (AID 1140); conditions: WGA-A647 binding, 635 nm fluorescence, higher = more signal;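 further: score merges 667 nm feature emission with signal to noise over triplicate slides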
# [10] = molecular target: Luciferin 4-monooxygenase (Photinus pyralis) (UniProt P08659); assay: inhibition of purified Photinus pyralis luciferase – biochemical, luminescence, purified enzyme, 2006 set, primary screen (AID 1141); conditions: purified firefly luciferase, SteadyGlo luminescence, 30 min; higher = more signal, called active from +8 up or from −8 down;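 further: cell-free assay with purified firefly luciferase at 100 ng per well in PBS; test concentration not given here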
# Sequence of Luciferin 4-monooxygenase (Photinus pyralis) (P08659 whole entry, looked up): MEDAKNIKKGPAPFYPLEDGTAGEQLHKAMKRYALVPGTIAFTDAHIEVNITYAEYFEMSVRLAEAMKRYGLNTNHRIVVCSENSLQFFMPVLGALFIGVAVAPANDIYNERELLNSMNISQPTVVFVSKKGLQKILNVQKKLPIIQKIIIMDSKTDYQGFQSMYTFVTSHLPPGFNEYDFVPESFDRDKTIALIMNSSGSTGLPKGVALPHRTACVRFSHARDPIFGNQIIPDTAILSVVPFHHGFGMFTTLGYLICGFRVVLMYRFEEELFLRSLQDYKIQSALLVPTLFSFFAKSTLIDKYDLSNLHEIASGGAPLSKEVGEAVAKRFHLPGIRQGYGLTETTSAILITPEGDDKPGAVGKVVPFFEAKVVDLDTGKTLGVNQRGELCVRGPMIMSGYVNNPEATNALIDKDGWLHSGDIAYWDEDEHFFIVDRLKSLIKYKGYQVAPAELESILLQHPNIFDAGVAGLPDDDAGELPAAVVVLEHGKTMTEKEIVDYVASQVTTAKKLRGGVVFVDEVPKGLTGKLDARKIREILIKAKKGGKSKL
# [11] = test system: Wnt5a (protein binding on small-molecule microarray); assay: small molecules binding Wnt5a protein – biophysical, small-molecule microarray, 635/667 nm fluorescence, primary screen (AID 1142); conditions: 635 nm fluorescence, higher = more signal;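 further: fluorescence read at 667 nm with signal to noise per printed feature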
# [12] = ATP-based viability of Huh7 replicon cells – cell-based, CellTiter-Glo luminescence, basal, 48 h, cytotoxicity control for HCV replication inhibitor project, primary screen (AID 1143); conditions: higher = more signal, called active from +8 up or from −8 down;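 further: Huh7 hepatoma cells carrying a hepatitis C replication reporter with no stimulus; test concentration not given here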
# [13] = Pseudomonas biofilm growth suppression – PAO1 strain, BacTiter-Glo luminescence, LB-PBS, primary screen (AID 1144); conditions: P. aeruginosa PAO1 biofilm, 12 h, higher = more signal
# [14] = basal CRE-LacZ reporter activity in PC12 – cell-based, unstimulated, primary screen (AID 1145); conditions: no forskolin, luminescence, 4.5 h, higher = more signal, called active from +8 up or from −8 down
# [15] = forskolin-driven CRE-LacZ activity in PC12 – cell-based, CRE-LacZ reporter, forskolin-stimulated, primary screen (AID 1146); conditions: luminescence, 4.5 h, higher = more signal, called active from +8 up or from −8 down;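 further: PC12 cells with 6xCRE LacZ reporter stimulated by forskolin 10 µM; beta-galactosidase reporter signal reflecting CREB driven transcription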
# [16] = molecular target: Streptavidin (Streptomyces avidinii) (UniProt P22629); assay: compounds binding control protein streptavidin – biophysical, small-molecule microarray, 635/667 nm fluorescence, artefact control for SMM compound annotation, primary screen (AID 1147); conditions: higher = more signal;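 further: signal reflects streptavidin binding to arrayed compounds as a control protein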
# Sequence of Streptavidin (Streptomyces avidinii) (P22629 whole entry, looked up): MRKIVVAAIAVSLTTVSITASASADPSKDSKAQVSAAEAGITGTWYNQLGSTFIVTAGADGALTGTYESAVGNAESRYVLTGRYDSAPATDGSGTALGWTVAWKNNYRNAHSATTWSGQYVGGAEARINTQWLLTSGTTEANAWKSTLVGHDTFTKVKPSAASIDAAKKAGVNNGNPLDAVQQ
# [17] = probe aInhba binding on compound microarray – biochemical, small-molecule microarray, 635/667 nm fluorescence, primary screen (AID 1148); conditions: higher = more signal;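 further: score merges 667nm spot fluorescence with signal-to-noise for antibody binding to printed compounds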
# [18] = molecular target: Torsin-1A (Homo sapiens) (UniProt O14656); assay: TOR1A wild-type binding on microarray – cell lysate, small-molecule microarray, lysate, 635/667 nm, primary screen (AID 1149); conditions: COS7 hTOR1A-WT lysate, 635 nm fluorescence, higher = more signal
# Sequence of Torsin-1A (Homo sapiens) (O14656 whole entry, looked up): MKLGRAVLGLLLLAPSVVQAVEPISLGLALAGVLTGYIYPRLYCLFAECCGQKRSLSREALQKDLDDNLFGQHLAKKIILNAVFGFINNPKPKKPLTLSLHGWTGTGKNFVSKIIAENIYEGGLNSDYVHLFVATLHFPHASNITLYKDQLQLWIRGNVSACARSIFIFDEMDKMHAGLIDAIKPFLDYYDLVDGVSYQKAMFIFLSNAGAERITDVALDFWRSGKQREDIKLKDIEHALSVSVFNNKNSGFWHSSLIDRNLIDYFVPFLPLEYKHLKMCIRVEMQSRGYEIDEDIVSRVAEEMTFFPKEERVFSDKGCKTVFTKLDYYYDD
# [19] = molecular target: Torsin-1A (Homo sapiens) (UniProt O14656); assay: torsin A mutant lysate binding on microarrays – cell lysate, small-molecule microarray, COS7 lysate, 635/667 nm fluorescence, primary screen (AID 1150); conditions: COS7 hTOR1A mutant lysate, 635 nm fluorescence, higher = more signal;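 further: score pools 667 nm emission and signal to noise measuring lysate protein binding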
# [20] = test system: Sonic hedgehog protein (Shh); assay: Sonic hedgehog microarray binding compounds – biochemical, small-molecule microarray, 635/667 nm fluorescence, primary screen (AID 1151); conditions: 635 nm fluorescence, higher = more signal;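 further: Shh protein binding to compounds spotted on small-molecule microarray slides; score combines spot fluorescence intensity with signal-to-noise across triplicate slides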
Compound,composite z-score [1],composite z-score [2],composite z-score [3],composite z-score [4],composite z-score [5],composite z-score [6],z-score [7],composite z-score [8],composite z-score [9],z-score [10],composite z-score [11],z-score [12],z-score [13],z-score [14],z-score [15],composite z-score [16],composite z-score [17],composite z-score [18],composite z-score [19],composite z-score [20]
C=CCN1C(=O)[C@]2(Cc3ccccc31)N=C(c1ccc(OCCCO)cc1)O[C@@H]2c1ccccc1,0.599,1.22,0.436,0.585,1.36,1.65,0.188,0.366,0.322,-1.39 (inactive),1.2,-3.54 (inactive),-0.324 (inactive),-0.146 (inactive),-0.436 (inactive),0.586,-0.0645,0.154,0.512,0.308
COCC1C2CC[C@H]3C(OCc4ccc(F)cc4C(F)(F)F)OC[C@]4(C)[C@H]3C2=C(CN4C(=O)OC(C)(C)C)[C@H](C)C1COC (stereo not given in full),0.976,1.18,0.475,0.764,0.342,-0.593,1.52,-0.348,1.14,0.248 (inactive),0.33,-1.84 (inactive),0.338 (inactive),0.0007 (inactive),0.172 (inactive),1.2,0.385,0.404,1.35,-1.4
C=CCN1Cc2ccccc2C[C@]2(N=C(c3ccc(OCCCO)cc3)O[C@@H]2c2ccccc2)C1=O,1.66,1.12,0.692,0.441,1.36,1.76,1.21,0.706,0.436,-1.87 (inactive),0.469,-4.28 (inactive),-0.066 (inactive),1.64 (inactive),-1.28 (inactive),-0.138,0.167,0.821,1.15,1.81
C=C[C@@H](C)[C@@H](OC(=O)Nc1ccc(OC)cc1)c1ccc(O)c2ccccc12,0.305,0.52,-0.209,0.521,1.16,1.22,-1.38,0.676,0.449,-5.76 (inactive),-0.124,-5.48 (inactive),-0.901 (inactive),0.758 (inactive),0.999 (inactive),0.0646,-0.154,0.15,-0.0324,1.53
C=CCN1C(=O)[C@@]2(O[C@@H](CCO)[C@H]([Si](C)(C)c3ccc(OC)cc3)[C@H]2C)c2cc(N3C(=O)COc4ccccc43)ccc21,1.52,1.02,0.346,0.578,0.25,0.27,-0.839,0.0865,0.577,-0.401 (inactive),0.564,-7.99 (inactive),0.798 (inactive),26 (active),-4.06 (inactive),0.83,-0.101,-0.048,-0.0358,0.531
COC(=O)[C@@]1(Cc2ccc(OC)cc2)[C@H]2c3cc(C(=O)N4CCCC4)n(C[C@H](O)CO)c3C[C@H]2CN1C(=O)c1ccccc1,0.39,0.339,0.493,0.276,-0.319,-0.411,0.605,-0.752,1.02,1.84 (inactive),0.0149,-0.132 (inactive),-0.389 (inactive),-0.365 (inactive),0.294 (inactive),0.528,0.0082,-0.467,0.354,-0.666
COC(=O)[C@@]1(Cc2ccc(OC)cc2)[C@H]2c3cc(C(=O)N(C)C)n(Cc4ccc(OC)c(OC)c4)c3C[C@H]2CN1C(=O)c1ccccc1,1.26,1.25,0.96,0.844,0.745,-0.3,0.327,-0.257,0.951,1.72 (inactive),0.171,-2.97 (inactive),0.437 (inactive),0.583 (inactive),0.292 (inactive),1.67,0.55,0.258,1.17,-0.521
O=C1C2C=CC(C(O)c3ccccn3)N(Nc3ccccc3F)C2C(=O)N1c1ccccc1 (stereo not given),-0.0724,0.525,1.27,0.696,0.101,-0.0308,1.03,-0.377,0.253,-0.323 (inactive),-0.0672,0.894 (inactive),-0.62 (inactive),-0.708 (inactive),0.901 (inactive),0.429,-0.0986,0.456,0.432,-0.461
[N-]=[N+]=NCc1ccccc1C[C@]1(C(=O)N2CCOCC2)N=C(c2ccc(OCCCO)cc2)O[C@H]1c1ccccc1,1.22,0.672,-0.0665,0.909,0.826,0.816,0.078,0.0094,0.359,0.4 (inactive),0.258,-5.35 (inactive),-0.764 (inactive),0.391 (inactive),-1.5 (inactive),0.981,0.0091,0.0039,0.348,-0.147
O[C@@H](Cc1ccccc1)[C@@H](/C=C/c1ccccc1)NCc1ccccc1Br,-0.538,-0.85,-0.716,-0.354,-1.19,-1.14,0.772,-1.64,0.217,0.284 (inactive),-1.01,-0.626 (inactive),-0.662 (inactive),2.67 (inactive),-2.09 (inactive),-0.736,-0.205,-2.13,-1.9,-1.08
